Screens: PubChem BioAssay, National Center for Advancing Translational Sciences (NCATS)
USP2a inh: USP2a (human) protease inhibition; O75604; USP2 core, Ub-CHOP2 coupled fluorogenic reporter, 485/531; Potency, µM (top dose mostly 38.3 µM), for the others: top-dose activity change, negative = inhibition, actives largely listed as inhibitors; actives 0.01% (n = 330,000); AID 463254;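 note: potency is the fitted concentration of half-maximal effect; plate controls were DMSO wells for no effect and full inhibition by NEM control for full effect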
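Deubiquitinase activity read as fluorescence (485/531 nm) after Ub-CHOP2 cleavage activates the enterokinase reporter on its substrate; USP2 core 10nM, Ub-CHOP2 and substrate 25nM each, 30min compound preincubation then 60min RT; data normalized to NEM, curves fitted.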
ATXN2 expr inh: inhibitors of ATXN2 expression. HEK-293 ATXN2-luciferase reporter, luminescence, 24 h. Potency, µM (doses to about 57 µM), without a hit: at the top dose activity change, negative = inhibition, actives largely listed as inhibitors. actives 0.72% (n = 360,000). AID 1745845; note: potency is the fitted concentration of half-maximal effect; % is set by controls: 0 for no effect and ±100 for the full control effect; nearly all actives have a fitted effect of over 55% in size
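ATXN2-luciferase reporter cells (luciferase flanked by upstream and downstream ATXN2 gene portions) were treated 24 h at 37 °C with compounds at up to 57 uM. SteadyGlo luminescence gave expression; GF-AFC fluorescence gave viability.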
USP1 inh: inhibitors of human USP1/UAF1 deubiquitinase. Potency, µM (series often up to 57.1 µM), inactives show top-dose activity change, negative = inhibition, most hits filed as inhibitors. recombinant USP1/UAF1, Ub-Rhodamine cleavage fluorescence. O94782. actives 0.23% (n = 390,000); note: potency is the fitted concentration of half-maximal effect; % is set by controls: 0 for no effect and ±100 for the full control effect; nearly all actives have a fitted effect of over 60% in size
Target sequence (O94782 whole entry, looked up): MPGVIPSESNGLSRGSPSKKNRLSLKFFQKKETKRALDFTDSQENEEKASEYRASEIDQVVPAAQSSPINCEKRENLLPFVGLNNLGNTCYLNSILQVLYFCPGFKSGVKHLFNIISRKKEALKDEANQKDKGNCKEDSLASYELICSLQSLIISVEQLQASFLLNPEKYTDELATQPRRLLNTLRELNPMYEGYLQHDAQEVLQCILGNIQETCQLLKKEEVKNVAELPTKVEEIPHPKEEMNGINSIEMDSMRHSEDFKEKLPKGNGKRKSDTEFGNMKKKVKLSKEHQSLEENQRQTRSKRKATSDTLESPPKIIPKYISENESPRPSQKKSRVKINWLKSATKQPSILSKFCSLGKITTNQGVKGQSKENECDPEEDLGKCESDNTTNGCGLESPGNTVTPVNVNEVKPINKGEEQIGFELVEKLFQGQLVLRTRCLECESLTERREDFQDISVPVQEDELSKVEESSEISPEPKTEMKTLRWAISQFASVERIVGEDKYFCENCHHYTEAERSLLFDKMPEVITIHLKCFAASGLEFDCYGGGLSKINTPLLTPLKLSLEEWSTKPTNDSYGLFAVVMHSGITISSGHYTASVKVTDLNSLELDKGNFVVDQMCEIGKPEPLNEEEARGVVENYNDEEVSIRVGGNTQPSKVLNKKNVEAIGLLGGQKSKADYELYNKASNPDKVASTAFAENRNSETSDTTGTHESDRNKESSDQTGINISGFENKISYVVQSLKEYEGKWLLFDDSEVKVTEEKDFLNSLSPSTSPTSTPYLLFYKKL
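Step one: compound is pinned into 1nM USP1/UAF1 in HEPES pH 7.8 buffer with TCEP. Step two: 15 min room-temperature incubation. Step three: Ub-Rho (150nM final) starts cleavage, tracked by fluorescence over six one-minute reads.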
ATXN viability: viability counter-screen for ATXN expression inhibitors | AID 651635 | actives 0.49% (n = 400,000) | S2 cells (HEK-293 line with an ATXN2-luciferase reporter) viability, CellTiter-Fluor protease fluorescence, 24 h | Potency, µM (top dose mostly 56.7 µM), hits mostly cytotoxic; note: potency is the fitted concentration of half-maximal effect; nearly all actives have a fitted effect of over 40% in size
IL-1B inflam inh: blocks inflammasome-driven IL-1 beta release | THP-1 LPS/ATP IL-1B secretion, AlphaLISA, 16 h; stronger effect = lower value | activity change, % at 57.5 µM | actives 4.7% (n = 360,000) | AID 743279; in the data active = activity change below about -50%; inconclusive = mostly about -30% to -49%; note: % is set by controls: 0 for no effect and ±100 for the full control effect
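THP-1 cells pretreated 1 hr with compounds (up to 57.5 uM final), then stimulated with LPS (250 ng/mL final) plus ATP (1.25 mM final); secreted IL-1B measured by AlphaLISA after 16 hr, decreased signal indicating inhibition.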
The depositor's hits bear a star; [ ] = another dose, or the depositor's remark. In the library only some 4.8% were active in any assay of this set; here they are far more common. Unless noted, calls come from the whole dose curve; as a rule, active = well fitted curve in the direction sought with a large enough effect; inconclusive = small, poorly fitted or top-dose-only effect, or another doubt; inactive = no such curve, though single readings can be large; an effect the other way counts as inactive or inconclusive.

What do the screens show for `Cc1ccc(C(=O)NC2(O)C(=O)c3ccccc3C2=O)cc1C`?
USP2a inh: 0%; ATXN2 expr inh: -36%; USP1 inh: inconclusive; ATXN viability: inactive; IL-1B inflam inh: -8

What do the screens show for `CCc1ccc(S(=O)(=O)c2nnn3c2nc(Nc2cc(OC)ccc2OC)c2sccc23)cc1`?
USP1 inh: -24%

What do the screens show for `COc1ccc2[nH]c3c(NCCCOC(C)C)ncnc3c2c1`?
USP2a inh: 7%; ATXN2 expr inh: -10%; USP1 inh: -20%; ATXN viability: inconclusive; IL-1B inflam inh: -67*

What do the screens show for `O=C1NC[C@H](Cc2ccccc2)N(C[C@H]2CCCN2C[C@H](Cc2ccccc2)N2C[C@H](Cc3ccccc3)N(CCc3ccccc3)C(=O)C2=O)C1=O`?
ATXN2 expr inh: inconclusive; USP1 inh: -23%; ATXN viability: 18µM*; IL-1B inflam inh: -77*

What do the screens show for `COc1ccc(N2CCN(C(CNC(=O)C(=O)NCc3ccc(C)cc3)c3cccnc3)CC2)cc1` (centres undefined)?
ATXN2 expr inh: -21%; USP1 inh: 6%; ATXN viability: inactive

How did Cc1oc2c(c1C(=O)N1CCC(C)CC1)C(=O)c1ccccc1C2=O do in these assays?
USP2a inh: -3%; ATXN2 expr inh: 25µM*; USP1 inh: inconclusive; ATXN viability: 18µM*; IL-1B inflam inh: 152

How did O=C(c1cccs1)N1C[C@@H](O)[C@H](n2cc(-c3ccc(F)cc3)nn2)C[C@@H]1c1ccccc1 do in these assays?
ATXN2 expr inh: -24%; USP1 inh: -6%; ATXN viability: inactive; IL-1B inflam inh: 9

How did O=C(c1cccc(C(F)(F)F)c1)C1CCCN(Cc2cccn2-c2ccccn2)C1 (centres undefined) do in these assays?
USP2a inh: 1%; ATXN2 expr inh: -38%[11.3 µM]; USP1 inh: -2%; ATXN viability: inconclusive; IL-1B inflam inh: -91*

How did CCOC(=O)Cn1nc(C)n(-c2c(C)cccc2C)c1=O do in these assays?
USP2a inh: 1%; ATXN2 expr inh: -7%; USP1 inh: -18%; ATXN viability: inactive; IL-1B inflam inh: -62*

What do the screens show for `CC(=O)Nc1ccccc1NC(=O)C/C(C)=N/NC(=O)c1ccc([N+](=O)[O-])c(Cl)c1`?
USP2a inh: 2%; ATXN2 expr inh: 7%; USP1 inh: -14%; ATXN viability: inactive; IL-1B inflam inh: 14

Results for C[C@@H]1CN([C@@H](C)CO)C(=O)c2cc(C#CC3CCCCC3)cnc2O[C@@H]1CN(C)S(=O)(=O)c1ccc(F)cc1 ?
ATXN2 expr inh: inconclusive; USP1 inh: -20%; ATXN viability: 20µM*; IL-1B inflam inh: -53*

How did COc1cccc(CCN2CCC(CNS(=O)(=O)c3cc(-c4cc(C)no4)ccc3OC)CC2)c1 do in these assays?
USP2a inh: 2%; ATXN2 expr inh: inconclusive; USP1 inh: -14%; ATXN viability: inactive; IL-1B inflam inh: -12

How did Cc1cc(-c2ccc(N=Nc3c(S(=O)(=O)O)cc4cc(S(=O)(=O)O)cc(N)c4c3O)c(C)c2)ccc1N=Nc1c(S(=O)(=O)O)cc2cc(S(=O)(=O)O)cc(N)c2c1O do in these assays?
USP2a inh: 10µM*

Results for OC(c1cccc(Cl)c1)c1nc(-c2cnc3ccccc3c2)cs1 (centres undefined) ?
ATXN2 expr inh: -29%; ATXN viability: inconclusive; IL-1B inflam inh: -6

Results for c1ccc(-c2nc(NCc3cccnc3)c3ccccc3n2)cc1 ?
USP2a inh: -1%; ATXN2 expr inh: -17%; USP1 inh: -11%; ATXN viability: inactive; IL-1B inflam inh: inconclusive

Results for C/C(=N/NC(=O)c1ccccn1)c1ccncc1 ?
USP2a inh: 0%; ATXN2 expr inh: 9%; USP1 inh: 0%; ATXN viability: inactive; IL-1B inflam inh: -6

Results for CCC(=O)N1CCN(c2ccc(NC(=O)c3ccc(N4CCOCC4)c([N+](=O)[O-])c3)cc2)CC1 ?
USP2a inh: 0%; ATXN2 expr inh: 5%; USP1 inh: -21%; ATXN viability: inconclusive; IL-1B inflam inh: inactive

How did CNC(=O)c1cc(NC(=O)CCn2nc(-c3ccc(C)cc3)c3ccccc3c2=O)ccc1OC do in these assays?
USP2a inh: 8%; ATXN2 expr inh: -2%; USP1 inh: -17%; ATXN viability: inactive; IL-1B inflam inh: -50*

Results for O=C(c1ccc2c(c1)OCO2)c1ccc[nH]1 ?
USP1 inh: -12%; ATXN viability: inactive; IL-1B inflam inh: -11

How did O=C1N=C(N2CCCCC2)S/C1=C\c1ccncc1 do in these assays?
USP2a inh: 1%; ATXN2 expr inh: 26%; USP1 inh: -19%; ATXN viability: inactive; IL-1B inflam inh: -52*

Results for Cc1ccc(S(=O)(=O)CCC(=O)OCC(=O)NC(C)c2ccc(F)cc2)cc1 (centres undefined) ?
USP2a inh: 1%; ATXN2 expr inh: 7%; USP1 inh: -21%; ATXN viability: inactive; IL-1B inflam inh: 0

What do the screens show for `COc1ccc2[nH]c3c(c2c1)CCN1C(=O)C(CC(=O)NCC24CC5CC(CC(C5)C2)C4)C[C@H](C(=O)N2CCCCC2)[C@@]31C` (some centres undefined)?
USP2a inh: 4%; ATXN2 expr inh: 9%; USP1 inh: inconclusive; ATXN viability: inactive; IL-1B inflam inh: -64*

Results for CC(=O)Nc1ncc([N+](=O)[O-])s1 ?
ATXN2 expr inh: 6%; ATXN viability: inactive

How did Cc1ccc(C)c(C(=O)Cn2ncc(Cl)c(Cl)c2=O)c1 do in these assays?
USP2a inh: 2%; ATXN2 expr inh: inconclusive; USP1 inh: -1%; ATXN viability: 18µM*; IL-1B inflam inh: -104*

How did CC1CCCCC1NC(=O)COC(=O)c1ccc2c(c1Cl)C(=O)c1ccccc1C2=O (centres undefined) do in these assays?
USP2a inh: 0%; ATXN2 expr inh: 8%; USP1 inh: -21%; ATXN viability: inactive; IL-1B inflam inh: 19

Results for C=CCN1C(=O)C(CC(=O)Nc2ccc(OCCC)cc2)N(CCCN2CCN(Cc3ccccc3)CC2)C1=S (centres undefined) ?
USP2a inh: 0%; ATXN2 expr inh: inconclusive; USP1 inh: -6%; ATXN viability: inconclusive; IL-1B inflam inh: -67*

How did O=[N+]([O-])c1ccc2oc(C(O)c3cccc(Cl)c3)cc2c1 (centres undefined) do in these assays?
USP2a inh: 5%; ATXN2 expr inh: inconclusive; USP1 inh: -11%; ATXN viability: inactive; IL-1B inflam inh: -93*

What do the screens show for `O=CNc1cc(-c2ccc(C(=O)NC3CC3)cc2)cn2c(-c3ccccc3)cnc12`?
ATXN2 expr inh: 0%; ATXN viability: inconclusive; IL-1B inflam inh: inconclusive

How did CN1CCN(S(=O)(=O)c2ccc(N(C)Cc3ccc(C(F)(F)F)cc3)c([N+](=O)[O-])c2)CC1 do in these assays?
USP2a inh: -14%; ATXN2 expr inh: inconclusive; USP1 inh: -15%; ATXN viability: inactive; IL-1B inflam inh: -85*

How did COc1cc(CNCCc2c[nH]c3ccccc23)cc(Cl)c1OCC(N)=O do in these assays?
USP2a inh: 2%; ATXN2 expr inh: -30%; USP1 inh: -12%; ATXN viability: inactive; IL-1B inflam inh: inconclusive
